# Screens: PubChem, National Center for Advancing Translational Sciences (NCATS)
# Many of the other results were omitted from the sample, so hits are more common in it than they were.
# Methyltransferases: Primary Screen for Target Class Profiling of Small Molecule Inhibitors of Methyltransferases | purified enzyme, MTase-Glo SAH luminescence; active compounds read low | calls only at 40 µM | hit rate 3.9% among 25,000 | AID 1745853, 2022; call rule not given here
#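 Each enzyme was reacted with SAM and its substrate, with compounds tested once at 40 uM; SAH formed was read by MTase-Glo luminescence.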
# Starred values were filed as active, the others as inactive; i = inactive; + = active, no number; ! = a repeat was not active. % is set by controls: 0 for no effect and ±100 for the full control effect.
SMILES,Methyltransferases
CC1(C(=O)NC2CCCC2)Cn2c(cc3ccccc32)C(=O)N1CCCN1CCOCC1 (stereo not given),i
Cc1noc2c(NCCCn3ccnc3)cc(-c3ccccn3)nc12,i
CC[C@@]1(O)C(=O)OCc2c1cc1n(c2=O)Cc2cc3c(CN(C)C)c(O)ccc3nc2-1,+!
O=C(Nc1ccc(Cl)cc1)N1Cc2c(sc3c2CCCC3)-n2cccc2C1c1cccc(F)c1 (stereo not given),i
CCCn1c(=O)c2ccccc2n2c(=O)n(Cc3ccc(C)cc3)nc12,i
COc1ccc(OC)c(CCNC(=O)C(C)n2ccc3cc(S(=O)(=O)N4CCCC4)ccc32)c1 (stereo not given),i
Cc1ccc(NC(=O)Cn2nc3n(C)c(=O)c4ccc(C(=O)NC(C)C)cc4n3c2=O)cc1,i
Oc1ccc(CNc2ccccc2F)c2cccnc12,+
Clc1ccc(N2CCN(Cc3c[nH]c4ncccc34)CC2)cc1,i
CCOC(=O)c1cc2n(n1)CC(C)(C(=O)NCc1ccccc1OC)N(CCc1ccccc1Cl)C2=O (stereo not given),i
Cc1ccc(S(=O)(=O)c2nnn3c2nc(N2CCC(N4CCCCC4)CC2)c2ccccc23)cc1C,+
CCCS(=O)(=O)Nc1ccc(F)c(C(=O)c2c[nH]c3ncc(-c4ccc(Cl)cc4)cc23)c1F,+
N[C@@H](Cc1c[nH]c2ccccc12)C(=O)O,i
CCCn1c(=O)c2ccccc2n2c(=O)n(CC(=O)N3CCN(c4ccccc4F)CC3)nc12,i
Cn1c(=O)n(C)c2cc(S(=O)(=O)Nc3ccc(N4CCN(S(C)(=O)=O)CC4)cc3)ccc21,i
CCCn1c(=O)c2ccc(C(=O)NC3CCCCC3)cc2n2c(=O)n(Cc3c(F)cccc3Cl)nc12,i
COc1c2c(c(C)c3c1C(=O)OC3)O[C@@]1(C)C[C@@H](OC(C)=O)[C@]34O[C@](OC)(CC[C@]3(C)[C@H]1C2)OC4(C)C,+
Cc1ccc(CSc2nnc3n(CC(C)C)c(=O)c4ccccc4n23)cc1,i
CCOc1ccc(CCNC(=O)c2cc3n(n2)CC(C)(C(=O)NC2CCCCC2)N(C)C3=O)cc1 (stereo not given),i
COc1ccccc1CNC(=O)c1cc2n(n1)CC(C)(C(=O)NC1CCCCC1)N(C)C2=O (stereo not given),i
O=C(c1ccnc(-c2ccncc2)c1)N1CCCC1,i
CCCNC(=O)Nc1ccc(Oc2ncnc3cc(OC)c(OC)cc23)cc1Cl,i
CCc1ccc(CNC(=O)c2ncn3c2C(=O)N(C2CC2)C(C)(C(=O)NCc2ccc(F)cc2)C3)cc1 (stereo not given),i
O=C(CCc1ccccc1)c1c(O)c([C@@H]2O[C@H](CO)[C@@H](O)[C@H](O)[C@H]2O)c(O)c([C@@H]2O[C@H](CO)[C@@H](O)[C@H](O)[C@H]2O)c1O,+
CCc1ccc(CNC(=O)c2ncn3c2C(=O)N(C2CC2)C(C)(C(=O)NCc2ccc(OC)cc2)C3)cc1 (stereo not given),i
SMILES,Methyltransferases
COc1cc2c(cc1CN1CCC3(CCCNC3)C1)OCCCO2 (stereo not given),i
CC(CCc1ccc(O)cc1)O[C@@H]1O[C@H](CO[C@@H]2OC(CO)[C@H](O)[C@H]2O)[C@@H](O)[C@H](O)[C@H]1O (stereo not given in full),i
Cc1c(O)cc(O)c2c(=O)c(O)c(-c3ccc(O)c(O)c3)oc12,+
CNc1nc(Nc2ccc(C(=O)N3CCOCC3)cc2OC)ncc1Cl,i
CCCSCCCN1C(=O)c2cc3sccc3n2CC1(C)C(=O)NC1CCCCCC1 (stereo not given),i
O=C(/C=C/c1ccc(O)c(O)c1)OC[C@H]1O[C@@H](OC2CCCCC2O)[C@H](O)[C@@H](O)[C@@H]1O (stereo not given in full),i
C=Cc1ccc(Cn2nc3n(Cc4ccc(F)cc4)c(=O)c4ccccc4n3c2=O)cc1,i
COC(=O)c1cc2n(n1)CC(C)(C(=O)NC1CCCCCC1)N(Cc1ccc(C)cc1)C2=O (stereo not given),i
CC1(C(=O)NC2CCCCC2)Cn2c(ccc2-c2ccco2)C(=O)N1Cc1ccccc1F (stereo not given),i
CCCC1c2ccc(C)n2CCN1C(=O)Nc1ccc(C)cc1 (stereo not given),i
CC(C)Cn1c(=O)c2ccc(C(=O)NC3CCCCC3)cc2n2c(=O)[nH]nc12,i
C=C1C(=O)O[C@@H]2/C=C(\CO)CC/C=C(\CO)[C@H](OC(C)=O)C(OC(=O)C(C)CC)C12 (stereo not given in full),i
CN1CCN(CCN2C(=O)c3ccc(-c4ccco4)n3CC2(C)C(=O)NC2CCCC2)CC1 (stereo not given),i
CC1=C[C@H](O)[C@H]2C(C)(C)CCC[C@]2(C)[C@@]1(O)CO,i
CCCc1cc2c(-c3ccccc3)cc(=O)oc2cc1OCc1ccc(C(=O)O)o1,+
CCCn1c(=O)c2ccc(Cl)cc2n2c(=O)n(CC(=O)c3ccc(C)cc3)nc12,i
